Inconclusive results are not listed. A structure can be active in one record and inactive in another. The source made the active and inactive calls. How the source made its calls, unless noted: active means hit-call score of the fitted dose curve at least 0.9, where 1 is the maximum; inconclusive means response in the unintended direction; inactive means score below 0.9.

The target of experiment [1] is Hypoxia-inducible factor 1-alpha (Homo sapiens) (UniProt Q16665). Kind of experiment: ATG_HIF1a_CIS: Attagene CIS-FACTORIAL HepG2 Assay for human Hypoxia Inducible Factor 1 (HIF1A) (AID 2282951; active means hit-call score of the fitted dose curve at least 0.9, where 1 is the maximum; inactive means score below 0.9). Conditions: HepG2 Attagene cis-factorial HIF1a reporter transcription; actives raise or lower the signal. In a few lines: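 Transient MRTU transfection of human HepG2 liver cells, 24 h compound treatment, then total RNA isolation, oligo(dT) reverse transcription, PCR amplification, fluorescent labelling and capillary electrophoresis of reporter fragments. Gain or loss relative to DMSO.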

The nature of experiment [2]: ATG_PPRE_CIS: Attagene CIS-FACTORIAL HepG2 Assay for human Peroxisome Proliferator-activated Response Element (PPRE) (AID 2282958; active means hit-call score of the fitted dose curve at least 0.9, where 1 is the maximum; inactive means score below 0.9). Particulars: HepG2 PPRE cis-element reporter, Attagene transcription factor profiling; actives raise or lower the signal. In a few lines:
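HepG2, transient MRTU transfection (cis promoter elements, endogenous TFs). 24 h dosing. RNA → oligo(dT) RT → PCR → 6-FAM primer extension → HpaI digest → CE. Bidirectional fit vs DMSO.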

Experiment [3] is described as follows: ATG_M_19_TRANS: Attagene TRANS-FACTORIAL HepG2 Assay for M19 Transcription Factor (Internal Marker) (AID 2282974). Conditions: HepG2 Attagene TRANS-FACTORIAL M19 internal marker reporter. The method, boiled down: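 Fluorescence of 6-FAM-labelled reporter cDNA fragments, separated by capillary electrophoresis, served as the readout. These derived from HepG2 cells carrying transfected GAL4-UAS reporter units after 24 h dosing, with DMSO as negative control.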

Experiment [4] is described as follows: ATG_GAL4_TRANS: Attagene TRANS-FACTORIAL HepG2 Assay for GAL4 (Internal Marker) (AID 2282976). Particulars: HepG2 Attagene TRANS GAL4 internal marker reporter. The method, boiled down: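 Background-control readout: GAL4-UAS reporter transcript in transiently transfected HepG2 cells after 24 h compound exposure. Measured by RT-PCR, 6-FAM primer extension, HpaI digest and capillary electrophoresis; gain-of-signal fit versus DMSO.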

Experiment [5] has as its target Oxysterols receptor LXR-alpha (Homo sapiens) (UniProt Q13133). Description: ATG_LXRa_TRANS: Attagene TRANS-FACTORIAL HepG2 Assay for human Liver X Receptor alpha (LXRa) (AID 2282980). Particulars: HepG2 Attagene TRANS reporter, LXRa transactivation. The method, boiled down:
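HepG2 cells transiently transfected with GAL4-UAS reporter units for chimeric NR-Gal4 proteins, exposed to chemicals for 24 h. Reporter mRNA quantified by RT-PCR and capillary electrophoresis; gain of signal fitted relative to DMSO.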

In experiment [6] the target is Nuclear receptor subfamily 4 group A member 2 (Homo sapiens) (UniProt P43354). Kind of experiment: ATG_NURR1_TRANS: Attagene TRANS-FACTORIAL HepG2 Assay for human Nuclear Receptor Related Protein 1 (NURR1) (AID 2282985). Particulars: HepG2 Attagene TRANS reporter, mRNA readout. In a few lines: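 HepG2 cells transiently transfected with GAL4-UAS reporter units and chimeric NR-Gal4 constructs; chemical exposure 24 h. Reporter mRNA quantified by RT-PCR, fluorescent labelling and capillary electrophoresis; gain of signal fitted relative to DMSO baseline.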

Experiment [7] has as its target human Peroxisome Proliferator-activated Receptor delta (PPARd), PPARD (gene 5467) (UniProt Q03181). Kind of experiment: ATG_PPARd_TRANS: Attagene TRANS-FACTORIAL HepG2 Assay for human Peroxisome Proliferator-activated Receptor delta (PPARd) (AID 2283002). In a few lines: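 Multiplexed trans-activation format: HepG2 liver cells expressing exogenous NR-Gal4 chimeras and GAL4-UAS reporters were exposed for 24 h. Reporter mRNA was detected by RT-PCR with capillary electrophoresis fluorescence; activity fitted as gain of signal relative to DMSO.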

Experiment [8] has as its target human RAR-related Orphan Receptor beta (RORb), RORB (gene 6096) (UniProt Q92753). Kind of experiment: ATG_RORb_TRANS: Attagene TRANS-FACTORIAL HepG2 Assay for human RAR-related Orphan Receptor beta (RORb) (AID 2283010). The method, boiled down:
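HepG2 cells were transiently transfected with multiplexed GAL4-UAS reporter units expressing chimeric nuclear receptor–GAL4 proteins, then dosed for 24 h. Reporter mRNA was quantified by RT-PCR with fluorescent labelling and capillary electrophoresis; gain of signal was fitted relative to DMSO.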

In experiment [9] the target is human RAR-related Orphan Receptor gamma (RORg), RORC (gene 6097) (UniProt P51449). Kind of experiment: ATG_RORg_TRANS: Attagene TRANS-FACTORIAL HepG2 Assay for human RAR-related Orphan Receptor gamma (RORg) (AID 2283011). In a few lines:
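HepG2 cells transiently transfected with GAL4-UAS reporter units and chimeric RORg-Gal4 construct; after 24 h chemical exposure, reporter mRNA measured by RT-PCR with fluorescent capillary electrophoresis, gain of signal fitted against DMSO.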

For experiment [10], the target named is human Thyroid Receptor alpha (THRa1), THRA (gene 7067) (UniProt P10827). Description: ATG_THRa1_TRANS: Attagene TRANS-FACTORIAL HepG2 Assay for human Thyroid Receptor alpha (THRa1) (AID 2283014). In a few lines: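 HepG2 cells transiently transfected with chimeric NR-Gal4 and GAL4-UAS reporter units, dosed 24 h. Reporter mRNA quantified by RT-PCR, fluorescent labeling, HpaI digestion and capillary electrophoresis; gain-of-signal fit versus DMSO.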

For experiment [11], the target named is human Vitamin D Receptor (VDR), VDR (gene 7421) (UniProt P11473). Description: ATG_VDR_TRANS: Attagene TRANS-FACTORIAL HepG2 Assay for human Vitamin D Receptor (VDR) (AID 2283022). In a few lines:
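HepG2 cells were transiently transfected with GAL4-UAS reporter units and a chimeric VDR-Gal4 construct, then dosed for 24 hours. Reporter mRNA was quantified by RT-PCR, fluorescent labeling, HpaI digestion and capillary electrophoresis; gain of signal analysed vs DMSO.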

Experiment [12] can be described thus: TOX21_p53_BLA_p3_viability: Viability Assessment in the Tox21 HCT-116 p53 Agonism Beta-lactamase Assay, Phase 3 (AID 2283593).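 Further: cells exposed to compound for 16 h before reading.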 The method, boiled down:
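HCT-116 cells (4000/well) rested 5 h at 37C, then got DMSO compounds by pin tool (217-fold dilution) for 16 h at 37C, 5% CO2. After the bla read, CellTiter-Glo was added and luminescence read at 30 min, room temperature.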

A short description of experiment [13]: TOX21_p53_BLA_p4_viability: Viability Assessment in the Tox21 HCT-116 p53 Agonism Beta-lactamase Assay, Phase 4 (AID 2283597).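 Further: hits lower the luminescence signal meaning cytotoxicity.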 The method, boiled down: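 HCT-116 p53-bla cells, 4000/well, dosed after 5 h attachment and incubated 16 h at 37 °C, 5% CO2. Viability from CellTiter-Glo ATP luminescence after 30 min at room temperature, taken after the beta-lactamase read; loss of signal indicates cytotoxicity.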

For experiment [14], the target named is Bile acid receptor (Homo sapiens) (UniProt Q96RI1). Description: ATG_IR1_CIS: Attagene CIS-FACTORIAL HepG2 Assay for human Nuclear Receptor Subfamily 1 Group H Member 4 (NR1H4), IR1 submotif (AID 2282946; active means hit-call score of the fitted dose curve at least 0.9, where 1 is the maximum; inactive means score below 0.9). Particulars: IR1 reporter transcription, actives raise or lower the signal. The method, boiled down:
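Transient MRTU transfection, HepG2; 24 h dosing; RNA → RT-PCR → 6-FAM primer extension → HpaI digest → capillary electrophoresis fluorescence. Gain/loss of signal fitted relative to DMSO.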

The target of experiment [15] is Nuclear receptor subfamily 1 group I member 3 (Homo sapiens) (UniProt Q14994). Description: ATG_CAR_TRANS: Attagene TRANS-FACTORIAL HepG2 Assay for human Constitutive Androstane Receptor (CAR) (AID 2282969).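 Further: activators raise reporter mRNA above DMSO so AC50 marks induction.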 Particulars: HepG2 Attagene TRANS-FACTORIAL CAR reporter. The method, boiled down:
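HepG2 cells transiently transfected with multiplexed GAL4-UAS reporter units expressing chimeric NR-Gal4 proteins; compound exposure 24 h. Reporter mRNA measured by RT-PCR, 6-FAM labelling, HpaI digestion and capillary electrophoresis; gain-of-signal fitted against DMSO baseline.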

Experiment [16] has as its target Glucocorticoid receptor (Homo sapiens) (UniProt P04150). Kind of experiment: ATG_GR_TRANS: Attagene TRANS-FACTORIAL HepG2 Assay for human Glucocorticoid Receptor (GR) (AID 2282978).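 Further: activators score as hits since higher reporter transcript over DMSO is fitted.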 Conditions: HepG2 Attagene TRANS GR reporter, mRNA transcription. The method, boiled down: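 Fluorescent capillary-electrophoresis quantitation of reporter mRNA is the readout, taken 24 h after dosing human HepG2 cells carrying transiently transfected GAL4-UAS reporter units activated by chimeric NR-GAL4 fusions; activity scored as induction over DMSO.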

The target in experiment [17] is human Peroxisome Proliferator-activated Receptor alpha (PPARa), PPARA (gene 5465) (UniProt Q07869). Description: ATG_PPARa_TRANS: Attagene TRANS-FACTORIAL HepG2 Assay for human Peroxisome Proliferator-activated Receptor alpha (PPARa) (AID 2283001). In a few lines: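 HepG2 cells transiently transfected with multiplexed GAL4-UAS reporter units and chimeric NR-Gal4 constructs were dosed for 24 h. Reporter mRNA was measured by RT-PCR with fluorescent labelling and capillary electrophoresis; gain of signal fitted against DMSO.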

Experiment [18] has as its target Peroxisome proliferator-activated receptor gamma (Homo sapiens) (UniProt P37231). Kind of experiment: ATG_PPARg_TRANS: Attagene TRANS-FACTORIAL HepG2 Assay for human Peroxisome Proliferator-activated Receptor-gamma (PPARg) (AID 2283007). The method, boiled down:
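Transient transfection of HepG2 with GAL4-UAS-driven reporter units; chemical dosing 24 h; total RNA → oligo(dT) RT → PCR with reporter primers → 6-FAM primer extension → HpaI digest 2 h 37 C → capillary electrophoresis. Positive direction vs DMSO.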

The nature of experiment [19]: ACEA_ER_AUC_viability: ACEA Biosciences xCELLigence Real-Time Cell Analysis on Estrogen Receptor Agonism for Viability (AID 2283782).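 Further: continuous compound exposure with impedance area under curve over 80 h; hit means loss of impedance signal meaning reduced cell growth or viability.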 The method, boiled down:
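T-47D human breast cells in phenol red-free RPMI1640 with 10% charcoal-stripped FBS were dosed with an 8-point 1:4 dilution series from 100 uM top final concentration, in duplicate. Impedance-based growth was followed for 80 h; AUC analysed versus DMSO.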

Sequence of Hypoxia-inducible factor 1-alpha (Homo sapiens) (Q16665 whole entry, looked up, the tested form may be a part): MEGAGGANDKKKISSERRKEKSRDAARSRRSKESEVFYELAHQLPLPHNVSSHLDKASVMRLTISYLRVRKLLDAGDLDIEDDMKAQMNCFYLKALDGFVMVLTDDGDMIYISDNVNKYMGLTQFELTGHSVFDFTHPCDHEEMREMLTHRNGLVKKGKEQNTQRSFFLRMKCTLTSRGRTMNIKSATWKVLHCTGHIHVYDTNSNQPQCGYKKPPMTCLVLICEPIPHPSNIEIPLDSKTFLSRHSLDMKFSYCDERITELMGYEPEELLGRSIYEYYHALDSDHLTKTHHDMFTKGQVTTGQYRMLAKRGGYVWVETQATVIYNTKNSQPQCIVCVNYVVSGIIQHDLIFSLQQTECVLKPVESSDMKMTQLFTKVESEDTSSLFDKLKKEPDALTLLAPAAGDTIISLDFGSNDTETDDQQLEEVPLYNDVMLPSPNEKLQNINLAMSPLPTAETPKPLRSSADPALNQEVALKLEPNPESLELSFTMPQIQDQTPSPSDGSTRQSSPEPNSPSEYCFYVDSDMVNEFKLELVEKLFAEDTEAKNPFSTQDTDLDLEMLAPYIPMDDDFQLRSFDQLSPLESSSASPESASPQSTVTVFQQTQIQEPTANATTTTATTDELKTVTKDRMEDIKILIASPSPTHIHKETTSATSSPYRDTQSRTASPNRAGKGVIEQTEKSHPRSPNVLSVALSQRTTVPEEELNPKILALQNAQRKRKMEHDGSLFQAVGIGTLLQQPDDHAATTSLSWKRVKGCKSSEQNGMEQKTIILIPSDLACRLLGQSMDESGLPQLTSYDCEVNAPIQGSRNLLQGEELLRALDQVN
Sequence of human Peroxisome Proliferator-activated Receptor alpha (PPARa), PPARA (gene 5465) (Q07869 whole entry, looked up, the tested form may be a part): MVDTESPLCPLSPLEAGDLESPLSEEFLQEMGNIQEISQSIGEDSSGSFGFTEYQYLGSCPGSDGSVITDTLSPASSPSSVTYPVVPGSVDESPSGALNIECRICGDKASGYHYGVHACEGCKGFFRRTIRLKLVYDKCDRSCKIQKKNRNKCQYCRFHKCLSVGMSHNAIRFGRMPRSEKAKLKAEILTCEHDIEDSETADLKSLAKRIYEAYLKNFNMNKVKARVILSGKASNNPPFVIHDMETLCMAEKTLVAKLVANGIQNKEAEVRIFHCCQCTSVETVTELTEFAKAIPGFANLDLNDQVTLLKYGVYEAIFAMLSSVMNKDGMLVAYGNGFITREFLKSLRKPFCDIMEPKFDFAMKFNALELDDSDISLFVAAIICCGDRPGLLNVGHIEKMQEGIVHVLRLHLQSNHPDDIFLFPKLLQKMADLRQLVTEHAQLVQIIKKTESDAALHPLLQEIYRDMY
Sequence of human Thyroid Receptor alpha (THRa1), THRA (gene 7067) (P10827 whole entry, looked up, the tested form may be a part): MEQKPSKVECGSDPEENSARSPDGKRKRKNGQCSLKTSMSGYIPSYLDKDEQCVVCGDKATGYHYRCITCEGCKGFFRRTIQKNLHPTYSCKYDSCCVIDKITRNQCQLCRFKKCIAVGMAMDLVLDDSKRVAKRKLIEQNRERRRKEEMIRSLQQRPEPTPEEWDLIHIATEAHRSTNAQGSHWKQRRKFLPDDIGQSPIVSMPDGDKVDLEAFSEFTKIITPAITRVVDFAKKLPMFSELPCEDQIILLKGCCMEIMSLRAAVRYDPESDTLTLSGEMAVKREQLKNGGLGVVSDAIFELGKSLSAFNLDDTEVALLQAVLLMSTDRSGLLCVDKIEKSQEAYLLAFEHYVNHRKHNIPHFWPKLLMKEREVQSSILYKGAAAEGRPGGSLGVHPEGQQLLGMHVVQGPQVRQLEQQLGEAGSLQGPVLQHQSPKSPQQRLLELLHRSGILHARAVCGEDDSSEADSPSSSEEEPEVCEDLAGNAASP
Sequence of Nuclear receptor subfamily 4 group A member 2 (Homo sapiens) (P43354 whole entry, looked up, the tested form may be a part): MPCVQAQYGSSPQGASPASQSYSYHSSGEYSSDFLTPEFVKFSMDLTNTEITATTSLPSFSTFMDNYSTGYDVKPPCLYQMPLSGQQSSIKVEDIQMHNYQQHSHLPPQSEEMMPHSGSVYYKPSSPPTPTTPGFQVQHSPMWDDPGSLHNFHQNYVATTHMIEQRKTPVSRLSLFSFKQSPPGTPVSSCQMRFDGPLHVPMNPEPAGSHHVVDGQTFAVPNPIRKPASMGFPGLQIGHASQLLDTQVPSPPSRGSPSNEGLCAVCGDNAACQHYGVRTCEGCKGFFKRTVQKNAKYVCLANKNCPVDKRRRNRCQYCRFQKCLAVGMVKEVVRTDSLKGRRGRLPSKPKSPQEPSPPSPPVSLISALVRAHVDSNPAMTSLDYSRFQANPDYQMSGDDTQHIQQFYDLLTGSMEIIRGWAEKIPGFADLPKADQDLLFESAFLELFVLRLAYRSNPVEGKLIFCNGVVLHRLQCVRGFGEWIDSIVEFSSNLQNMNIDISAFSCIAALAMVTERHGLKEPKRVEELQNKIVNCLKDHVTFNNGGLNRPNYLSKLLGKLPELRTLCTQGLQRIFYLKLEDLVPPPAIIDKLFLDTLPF
Sequence of human Vitamin D Receptor (VDR), VDR (gene 7421) (P11473 whole entry, looked up, the tested form may be a part): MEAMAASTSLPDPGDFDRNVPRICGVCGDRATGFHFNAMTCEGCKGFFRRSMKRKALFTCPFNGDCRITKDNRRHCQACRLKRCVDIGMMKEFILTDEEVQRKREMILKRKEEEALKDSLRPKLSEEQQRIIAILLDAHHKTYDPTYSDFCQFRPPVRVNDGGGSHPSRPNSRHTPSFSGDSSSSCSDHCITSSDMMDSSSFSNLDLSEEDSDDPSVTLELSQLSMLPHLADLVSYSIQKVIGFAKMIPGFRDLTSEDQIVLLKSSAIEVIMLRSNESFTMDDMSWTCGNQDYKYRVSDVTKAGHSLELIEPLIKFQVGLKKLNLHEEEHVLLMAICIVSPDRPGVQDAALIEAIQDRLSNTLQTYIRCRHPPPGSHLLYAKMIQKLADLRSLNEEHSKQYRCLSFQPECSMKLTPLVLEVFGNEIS
Sequence of Peroxisome proliferator-activated receptor gamma (Homo sapiens) (P37231 whole entry, looked up, the tested form may be a part): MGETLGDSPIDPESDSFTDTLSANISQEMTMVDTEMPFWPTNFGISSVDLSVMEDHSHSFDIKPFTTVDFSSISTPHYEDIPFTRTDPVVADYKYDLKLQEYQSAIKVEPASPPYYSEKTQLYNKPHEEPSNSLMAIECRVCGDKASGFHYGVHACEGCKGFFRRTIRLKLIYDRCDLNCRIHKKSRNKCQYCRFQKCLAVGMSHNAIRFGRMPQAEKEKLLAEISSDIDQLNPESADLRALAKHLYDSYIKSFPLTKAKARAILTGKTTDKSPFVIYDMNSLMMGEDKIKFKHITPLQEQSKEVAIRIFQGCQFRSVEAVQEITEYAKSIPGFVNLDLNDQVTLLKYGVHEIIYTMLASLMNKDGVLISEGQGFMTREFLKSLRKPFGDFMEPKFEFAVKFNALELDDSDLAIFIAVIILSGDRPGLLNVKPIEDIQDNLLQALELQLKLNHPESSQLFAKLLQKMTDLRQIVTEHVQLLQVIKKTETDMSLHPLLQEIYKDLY
Sequence of Oxysterols receptor LXR-alpha (Homo sapiens) (Q13133 whole entry, looked up, the tested form may be a part): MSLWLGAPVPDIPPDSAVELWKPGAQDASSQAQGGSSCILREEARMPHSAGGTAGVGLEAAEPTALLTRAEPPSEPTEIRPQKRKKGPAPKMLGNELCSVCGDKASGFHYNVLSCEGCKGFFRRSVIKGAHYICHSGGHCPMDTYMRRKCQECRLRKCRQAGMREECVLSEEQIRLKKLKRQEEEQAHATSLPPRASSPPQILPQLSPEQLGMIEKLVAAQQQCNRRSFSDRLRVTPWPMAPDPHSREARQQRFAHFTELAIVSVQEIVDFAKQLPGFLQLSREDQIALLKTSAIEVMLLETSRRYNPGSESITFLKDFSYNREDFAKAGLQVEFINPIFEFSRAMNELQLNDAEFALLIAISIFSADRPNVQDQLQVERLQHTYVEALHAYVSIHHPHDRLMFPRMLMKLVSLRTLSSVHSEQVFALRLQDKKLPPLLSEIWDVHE
Sequence of Glucocorticoid receptor (Homo sapiens) (P04150 whole entry, looked up, the tested form may be a part): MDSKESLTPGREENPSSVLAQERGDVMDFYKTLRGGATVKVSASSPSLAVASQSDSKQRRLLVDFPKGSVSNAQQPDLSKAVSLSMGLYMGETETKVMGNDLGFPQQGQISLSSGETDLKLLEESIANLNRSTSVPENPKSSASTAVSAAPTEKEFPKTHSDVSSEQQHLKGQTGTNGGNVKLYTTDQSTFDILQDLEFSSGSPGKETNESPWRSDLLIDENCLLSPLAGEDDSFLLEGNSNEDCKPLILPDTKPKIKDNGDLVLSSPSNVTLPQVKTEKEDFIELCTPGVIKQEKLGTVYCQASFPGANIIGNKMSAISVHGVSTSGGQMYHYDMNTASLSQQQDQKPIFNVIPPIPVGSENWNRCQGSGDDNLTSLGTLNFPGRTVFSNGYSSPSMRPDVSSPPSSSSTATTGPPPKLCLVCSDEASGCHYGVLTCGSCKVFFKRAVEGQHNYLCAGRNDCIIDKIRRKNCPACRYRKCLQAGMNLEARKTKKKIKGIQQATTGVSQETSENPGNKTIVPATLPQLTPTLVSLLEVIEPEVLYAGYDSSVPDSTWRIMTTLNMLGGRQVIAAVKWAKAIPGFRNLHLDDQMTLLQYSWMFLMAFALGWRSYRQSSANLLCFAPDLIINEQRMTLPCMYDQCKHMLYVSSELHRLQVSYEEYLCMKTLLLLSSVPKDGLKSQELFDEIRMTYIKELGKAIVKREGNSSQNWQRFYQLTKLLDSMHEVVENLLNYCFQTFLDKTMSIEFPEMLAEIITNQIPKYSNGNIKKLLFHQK
Sequence of human Peroxisome Proliferator-activated Receptor delta (PPARd), PPARD (gene 5467) (Q03181 whole entry, looked up, the tested form may be a part): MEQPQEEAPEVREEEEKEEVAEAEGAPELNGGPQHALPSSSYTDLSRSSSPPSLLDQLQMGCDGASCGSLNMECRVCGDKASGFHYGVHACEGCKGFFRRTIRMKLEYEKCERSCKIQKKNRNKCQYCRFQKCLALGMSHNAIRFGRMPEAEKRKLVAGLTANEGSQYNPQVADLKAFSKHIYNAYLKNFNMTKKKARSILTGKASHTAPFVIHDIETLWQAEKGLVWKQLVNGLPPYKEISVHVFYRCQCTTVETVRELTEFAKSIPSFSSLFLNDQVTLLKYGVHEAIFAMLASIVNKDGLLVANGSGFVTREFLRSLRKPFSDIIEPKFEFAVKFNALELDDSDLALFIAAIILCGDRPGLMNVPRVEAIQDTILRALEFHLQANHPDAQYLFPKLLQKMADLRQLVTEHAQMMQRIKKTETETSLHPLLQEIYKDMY

Take `COC(=O)c1ccccc1`: the molecule was called inactive in experiment [1], in experiment [2], in experiment [3], in [4], in experiment [5] and in experiment [6]. The molecule was called inactive in [7], in [8], in experiment [9], in experiment [10], in experiment [11] and in experiment [12]. Moreover, the molecule was classed as inactive in experiment [13].

Regarding `CCCC(=O)OC/C=C(\C)CCC=C(C)C`, the outcome in experiment [14], in experiment [1], in experiment [2], in [15], in experiment [3] and in [4] was inactive. The call in [16], in experiment [6], in experiment [17], in experiment [18], in experiment [9] and in experiment [10] was inactive. The molecule was called inactive in [11]. Also, in experiment [19], the AC50 was 68.8 µM (active).

As for `CCCCCCCCCCC1CO1` (stereo not drawn), the call in experiment [1], in experiment [2], in [3], in experiment [4], in [6] and in experiment [17] was inactive. Also, the call in experiment [7], in experiment [18], in experiment [10] and in [11] was inactive. The AC50 in experiment [19] was 32.9 µM (active).

On to `Nc1ccc(S(=O)(=O)Nc2cnc3ccccc3n2)cc1`, for which the molecule was called inactive in [5], in experiment [6], in experiment [18], in [10], in [11] and in experiment [12]. In experiment [19], the call was inactive.

For `CN(C)CCC(c1ccc(Cl)cc1)c1ccccn1` (stereo not drawn), the molecule was called inactive in experiment [3], in experiment [4], in [12], in experiment [13] and in experiment [19].

Take `CN(C)CCCN1c2ccccc2CCc2ccc(Cl)cc21`: the result in experiment [4], in [16], in experiment [6], in [17], in experiment [18] and in experiment [10] was inactive. Besides, in experiment [13], the molecule was classed as inactive. In addition, in [13], the AC50 was 73.9 µM (active).

Usually AC50 stands for the concentration at which the activity in the assay is half-maximal.

The values above are taken from PubChem BioAssay (EPA / NIEHS).
